# Experiments:
# Assay in all cases: PBM binding z-score (relative to random genomic background probes); higher = stronger binding; sequences stand for … in GC…GCGATTGACAGCGTAGAATGAAGG
# [1] = system: RARb homodimer (NR concentration 270 nM)
# Summary of the method: (§1)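 Custom Agilent 4×180K protein-binding microarrays carried double-stranded probes, each with a 34-nt variable region. These regions held direct-repeat seeds, single-nucleotide variants, half-site ablations and random human genomic background sequences. Ligand-free nuclear receptor dimers were incubated on the arrays for 1 h, antibodies against each partner (one per run) detected binding, and scanned fluorescence was regression-normalized. Binding z-scores take the random background probes as reference.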
# [2] = system: RARg:RXRa (NR concentration 270 nM, RXRa partner concentration 90 nM)
# Summary of the method: as §1
# [3] = system: RARg homodimer (NR concentration 270 nM)
# Summary of the method: as §1
# [4] = system: RXRa DBDmut IVT, anti-RXR (DBD mutation: RXRa K156A/R161A, NR concentration 90 nM)
# Summary of the method: as §1
# [5] = system: RXRa homodimer (NR concentration 180 nM)
# Summary of the method: as §1
# [6] = system: THRa:RXRa (NR concentration 90 nM, RXRa partner concentration 90 nM)
# Summary of the method: as §1
# [7] = system: THRa homodimer (NR concentration 90 nM)
# Summary of the method: as §1
# [8] = system: VDR:RXRa (NR concentration 270 nM, RXRa partner concentration 90 nM)
# Summary of the method: as §1
# [9] = system: VDR homodimer (NR concentration 270 nM)
# Summary of the method: as §1
Sequence,PBM binding z-score [1],PBM binding z-score [2],PBM binding z-score [3],PBM binding z-score [4],PBM binding z-score [5],PBM binding z-score [6],PBM binding z-score [7],PBM binding z-score [8],PBM binding z-score [9]
CTAACTAGGTCACAGAGGTCAAAGTCCGTGCGTA,5.46,7.35,7.81,3.52,7.99,4.64,3.13,8.06,7.07
AGAATGAGGTTACACGTAGATCAGGGAAGAAAGT,1.16,2.34,1.89,1.23,2.3,2.75,1.12,1.67,0.772
CTATGTAGGTTAAGGTGGTCATTCAGTTTGAAAG,1.42,1.02,1.05,0.518,1.08,1.36,0.282,2.29,0.721
ATATGTTGGTTAGGGTCATTCAGAAAGTAGGGAA,3.19,3.79,2.71,2.64,5.05,4.08,3.71,4.37,4.01
TCGAGTAGGTTACAGGGGCATTCAGGGATGAAGA,1.64,1.1,0.679,0.69,1.29,2.65,0.735,1.67,1.42
TCTAGTTGGTCACGGGGGTCACACACGACGGGTA,4.5,6.36,5.7,2.07,6.5,4.03,3.01,6.57,4.15
CTATGTAGGTTAAGGGGGTCATTCAGTTTGAAAG,3.93,5.34,4,2.56,6.26,3.95,2.19,7.57,4.98
CAAACTAGGTCACCGGAAGGTCATAGTCCGCATG,5.85,7.82,6.45,1.8,5.92,4.58,3.33,5.66,2.78
TTTCCAAGGTGAAAGGTCGTTGATGCACGCCTTG,2.58,4.16,1.99,0.408,5.33,3.76,1.38,3.38,1.38
CCGATTAGGTTACGAGGGGGCATTCAGTGCGAAT,2.56,3.12,2.54,1.96,1.52,3.91,1.57,5.1,2.8
TCTAGTTGGTCAAAGGCCACACACTCGAAATGCG,1.9,1.77,1.42,0.875,1.71,0.626,0.029,1.04,-0.00157
CGTCAAAGTTCAACTAAGGTAACTTAAAGCACGC,4.27,5.75,6.52,4.71,4.83,5.38,1.52,4.76,4.08
ATATGTAGGTTAGGGTCATACAGAAAGTAGGGAA,3.48,4.25,3.47,2.26,5.6,4.1,3.09,4.24,3.03
TCGAGTCGGTTACGGGGGCATTCAGGGATGAAGA,1.57,2.4,1.77,1.16,1.5,3.45,0.955,2.73,2.23
AGAATGAGGTTAACAAAGATCAGGGAAACGCTTG,0.892,2.1,1.73,1.27,2.69,2.57,0.682,1.71,0.0806
CCGAGTAGGTTACGAGTGGGCATTCAGTGCGAAT,0.401,0.298,0.292,-0.0539,0.364,0.606,-0.579,-0.217,0.108
ATATGTAGGTTACATCCGAGTCATTCAGGCTATG,0.405,0.915,1.04,0.858,1.04,0.785,0.511,0.386,0.236
CTATGTAGGTTGAGGGGGTCATTCAGTTTGAAAG,3.8,5.4,4.34,2.5,5.59,4.05,3.08,7,6.14
CTATGTAGGTTAAGGGGGTCATTCCGTTTGAAAG,3.76,5.11,4.02,2.32,5.96,3.58,1.83,7.25,5.23
CCGAGTACGTTACGAGGGGGCATTCAGTGCGAAT,1.5,1.85,1.41,3.95,1.17,2.36,0.395,4.15,4.78
CTATGTAGATTAAGGGGGTCATTCAGTTTGAAAG,3.68,4.14,2.94,2.82,5.19,3.74,2.37,6.53,5.58
CGAACTAGGTTACCAGGACAGTGAAGAGGTTGGA,1.01,0.707,1.05,0.48,0.367,1.62,0.878,-0.164,0.0565
CGAACTAGGTCACCAGGACAGTGTAGAGGTTGGA,3.53,4.35,5.47,1.65,3.25,3.47,2.14,2.17,0.343
AGAATGAGGTTACCAAAGATCAGTGAAACGCTTG,0.66,2.09,1.51,1.14,2.67,2.65,0.639,,0.206
CTATGTAGGTTAAGGGCGTCATTCAGTTTGAAAG,0.798,0.63,0.752,0.53,0.739,1.42,0.232,,0.4
TTACCAAGGTGAAAGGTCGTTGAAGCACGCCTTG,2.64,4.3,2,0.879,5.84,3.57,0.624,,1.29
ATATGTAGGTTAGGGTCATCCAGAAAGTAGGGAA,3.38,4.31,3.5,2.19,5.6,4.15,3.73,,3.58

Sequence,PBM binding z-score [1],PBM binding z-score [2],PBM binding z-score [3],PBM binding z-score [4],PBM binding z-score [5],PBM binding z-score [6],PBM binding z-score [7],PBM binding z-score [8],PBM binding z-score [9]
ATATGTCGGTTAGGGTCATTCAGAAAGTAGGGAA,3.22,3.91,3.09,2.46,4.81,4.36,3.4,,4.14
CAATCTAGGTCAAAGGTCAAAGTCGAGCCAACCA,5.31,8.93,7.21,2.92,10.3,4.99,2.3,,2.73
TAGCCTAGGACATGCGGGCCAGTATAGTGTCGGC,-0.329,-0.38,0.0739,-1.32,-0.25,0.348,-0.342,-0.777,-1.08
CCTACTGGGCCACGAAAGGGCATTGATTCAGTGA,1.74,0.854,1.12,-0.586,0.314,1.07,-0.645,,-0.334
TTACCAAGGTGAACTGAGGTCGTTGATCCAACTC,2.38,2.52,1.54,1.71,2.63,4.93,3.07,,3.63
AATACAGGGTCGCTAGGCCAGAGTAGGTACGAAT,0.921,1.37,1.37,0.47,1.52,1.09,0.0627,,0.727
CCTAGTTGGTCAGGGGGTCACACACCGGATATGA,4.05,5.83,4.22,0.886,6.18,3.88,2.28,4.94,3.16
ACTTGGAGGACAAAGGTCAGAGCTACGCCAGTGA,4.32,6.26,5.66,1.71,5.24,3.55,0.496,,1.62
CGCACTAGGTCACCAGGACAGTGAAGAGGTTGGA,3.34,4.53,5.06,1.09,3.23,3.34,2.35,,1.14
ATATGTAGGTTACATCGGGGTCATTCAGGCTATG,4.16,5.65,3.14,2.56,6.42,4.32,3.16,,6.17
CTATGTAGGTTAAGGGGGTCAGTCAGTTTGAAAG,3.63,4.2,3.72,1.75,4.08,3.17,1.89,6.49,3.99
CCGACTGGGCCATTCAGAGGTCATTGATCATATG,3.91,4.49,3.13,1.43,3.85,3.01,1.22,3.7,3.2
TCGAGTAGGTTACGGGGCCATTCAGGGATGAAGA,1.21,0.957,0.954,0.0548,1.06,2.47,0.44,,0.657
CCGAGTATGTTACGAGGGGGCATTCAGTGCGAAT,1.63,1.76,1.26,2.1,1.31,2.31,0.458,,3.74
CCGTACGGGTCAAGGTTATAGCACGGGTGGTACG,3.24,4.93,4.6,0.337,5.61,3.09,0.588,,1.37
ATATGTAGGTTAGGGTCATTCTGAAAGTAGGGAA,3.35,3.61,2.78,2.79,4.88,4.05,3.12,,3.77
CGTCCAAGGTCCATGCTAGGTCAGTGAAAGCATT,2.62,1.41,1.22,1.41,0.238,2.73,0.766,,1.07
CGACCTAGGTCACCAGGACAGTGAAGAGGTTGGA,3.51,5.3,5.83,1.6,3.92,3.44,1.53,,0.503
AGTCAAAGTTCACTAGGTTACGTAAGATTCAGCT,4.27,5.33,6.12,4.29,4.53,2.55,0.508,,3.98
ATATGTAGGTTAGGGCCATTCAGAAAGTAGGGAA,1.13,0.818,0.94,0.769,0.668,1.47,0.811,,0.685
TCATATAGGTAATAGGTGAAAGTCGGTGTGGTAA,0.632,0.482,0.284,1.59,1.53,0.534,0.384,,0.435
CCTTACAGGTCAAGGTTATAGCACGGGTGGTACG,3.78,5.27,5.53,1.83,4.72,3.18,1.33,,1.73
CTATGTAGGTTAAGGGGGCCATTCAGTTTGAAAG,1.71,2.17,1.78,1.21,1.73,2.02,0.914,,1.98
CTCTGTAGGTTAAGGGGGTCATTCAGTTTGAAAG,3.87,5.32,4.07,2.52,5.91,3.86,2.34,7.66,5.47
CGTGCAAGGTCAGAGAGGTCAGTGAATGCCGAGT,5.37,6.33,7.25,3.07,5.82,4.31,2.54,,5.99
CCTTACGGGTCGCTGACAGGTTATAGCATTTGGA,1.02,2.45,1.01,0.55,1.78,0.913,-0.259,,0.138
TCTAGTTGGTCACGGAGGTCACACGCGACGGGTA,4.41,4.66,4.95,1.4,4.97,3.67,2.4,,3.43

# Reference: the supplement of paper PMC6555819
